# High-throughput results deposited in PubChem by National Center for Advancing Translational Sciences (NCATS).
# Only some compounds are listed: those with a hit (about 7.9% of all), similar ones and a draw of the others.
# HT1080 IDH1KD tx: qHTS for induction of synthetic lethality in tumor cells producing 2HG: qHTS for the HT-1080-IDH1KD cell line; HT-1080 IDH1 knockdown viability, ATP luminescence, 48 h; 360,000 tested, 2% active; AID 686971, 2013; Potency, µM (titrated, usually from 46.1 µM), for inactives: at the highest dose activity, negative = toxicity, most hits filed as cytotoxic;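 further: 0% = DMSO wells and -100% = cell-free medium wells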
#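 Knockdown cells (IDH1KD HT-1080) received compounds 2 h after plating at 750 cells/well and were kept 48 h at 37 °C in 5% FBS RPMI. A CellTiter-Glo luminescence read gave % activity for curve fitting.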
# HT1080NT lethal: qHTS for induction of synthetic lethality in tumor cells producing 2HG: qHTS for the HT-1080-NT fibrosarcoma cell line. AID 686970, 2013. Potency, µM (highest dose often 46.1 µM), inactives show at the highest dose activity, negative = less viability, actives largely listed as cytotoxic. HT-1080-NT fibrosarcoma viability, CellTiter-Glo ATP luminescence, 48 h. 360,000 tested, 1.6% active;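 further: NT is the 2HG producing partner of a matched IDH1 knockdown line; 0% = DMSO-treated cells and -100% = media-only wells without cells; nearly all actives have a fitted effect of over 55% in size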
#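 Luminescent CellTiter-Glo readout after 48 hours of compound exposure at 37 degrees C defined viability of HT-1080-NT cells. Activity was normalized to DMSO wells and cell-free media wells; concentration-response curves were fitted and assigned curve classes.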
# KB-V1 MDR tox: qHTS assay for MDR1-selective chemotherapeutics: Primary screen using the drug-selected MDR subline cells KB-V1. KB-V1 MDR cells viability, CellTiter-Glo, 72 h. Potency, µM (series often up to 46.1 µM), actives largely listed as cytotoxic. 400,000 tested, 3.4% active. AID 1347076, 2019; further: on the % scale 0 is the no-effect control and ±100 the full control effect; nearly all actives have a fitted effect of over 60% in size
#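 KB-V1 MDR subline cells in DMEM (phenol-red free, 10% FBS) exposed to compounds in qHTS concentration series for 72 h at 37 degrees C. Viability read by CellTiter-Glo luminescence; concentration-effect curves fitted after normalization and correction.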
# SW480 rereplic: A quantitative high throughput screen for small molecules that induce DNA re-replication in SW480 colon adenocarcinoma cells; AID 624297, 2012; SW480 DNA re-replication, Hoechst DNA content imaging, 48 h; Potency, µM (series often up to 46.1 µM), for inactives: at the top dose re-replication activation, usual class: activators; 340,000 tested, 1.8% active; further: % of control where 0% means no effect; nearly all actives have a fitted effect of over 55% in size
#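 Treated cells incubate 48 hr (37 C, 5% CO2), are stained 40 min with Hoechst, and nuclear fluorescence is enumerated; a rise in nuclei with high DNA signal marks re-replication.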
# KB-3-1 cytotox: qHTS assay for MDR1-selective chemotherapeutics: Primary screen using the parental adenocarcinoma cell KB-3-1; KB-3-1 viability, CellTiter-Glo ATP luminescence, 72 h; 400,000 tested, 1.4% active; Potency, µM (top dose mostly 46.1 µM), actives largely listed as cytotoxic; further: on the % scale 0 is the no-effect control and ±100 the full control effect; nearly all actives have a fitted effect of over 60% in size
#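 Cells are dispensed, compounds pinned in, plates held at 37 °C for 72 h, then CellTiter-Glo is added and luminescence read after 10 minutes. Cell line: parental KB-3-1 in phenol-red-free DMEM, 10% FBS.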
# MCF10A rereplic: A quantitative high throughput screen for small molecules that induce DNA re-replication in MCF 10a normal breast cells | MCF 10A DNA re-replication, Hoechst nuclear intensity, 48 h | Potency, µM (titrated, usually from 46.1 µM), without a hit: top-dose activity, positive = re-replication, most hits filed as activators | 350,000 tested, 2.9% active | AID 624296, 2012; further: % of control where 0% means no effect; nearly all actives have a fitted effect of over 50% in size
# The depositor's hits bear a star; i = inactive; u = inconclusive; x = no result given; ! = not active in a repeat; [ ] = dose if it differs, or a comment. The call rests on the fitted dose curve; in most records, active means well fitted curve in the direction sought with a large enough effect; inconclusive means small, poorly fitted or top-dose-only effect, or another doubt; inactive means no such curve, though single readings can be large; an effect the other way counts as inactive or inconclusive. Potency means the concentration at half of the fitted maximal effect.
SMILES,HT1080 IDH1KD tx,HT1080NT lethal,KB-V1 MDR tox,SW480 rereplic,KB-3-1 cytotox,MCF10A rereplic
NC(CCc1ccccc1)c1csc(NC(=O)Nc2cccc(Cl)c2)n1 (stereo unspecified),u,u,i,x,i,x
CCOC(=O)N1CCN(C(=O)COc2cccc3c2CCN(Cc2ccc(F)cc2)C3=O)CC1,-14.4%,-6.7%,u,-2.8%,u,1.1%
O=C(CSc1nc2ccccc2c2nc3ccccc3n12)NCc1ccco1,-20.7%,-22.2%,u,-3.5%,i,-2.0%
O=C(C(=Cc1ccc(F)cc1)C(=O)c1ccccc1)c1ccccc1,u,u,20.6µM*,x,18.4µM*,x
Cc1ccc(C(C)C)c(OCC(=O)Nc2c(C(=O)c3ccc(F)cc3)oc3ccccc23)c1,x,x,i,x,i,x
CCOC(=O)C1=C[C@@H](c2ccccc2)N(S(=O)(=O)c2ccc(C)cc2)[C@H]1c1ccc(F)cc1,-1.3%,8.4%,u,x,i,x
O=C(Nc1ccccn1)c1ccc(CN(c2ccccc2)S(=O)(=O)c2ccccc2)cc1,-15.8%,-1.7%,i,10.7%,i,u
Clc1ccccc1C1Nc2cccc3cccc(c23)N1,-1.8%,-2.8%,i,-12.1%,i,18.3%
COc1cccc(COC(=O)CSCC(=O)Nc2ccc(C)cc2)c1OC,2.0%,-7.8%,u,x,i,x
O=C(COc1ccccc1[N+](=O)[O-])Nc1ccc(NC(=O)c2cc3ccccc3o2)cc1,-22.3%,-10.4%,i,-39.4%,i,u
CNC[C@@H]1OCc2ccccc2-c2c(n(C)c3ccccc23)C(=O)N([C@H](C)CO)C[C@@H]1C,2.1%,-20.7%,i,x,i,x
Cn1cc(/C=C(\NC(=O)c2ccccc2Cl)C(=O)NCCCn2ccnc2)c2ccccc21,16.6%,-17.9%,u,u,i,19.0%
COc1ccc(C(=O)c2[nH]c(N)c(C(=O)NCCc3c[nH]c4ccccc34)c2-c2ccc(Cl)cc2)cc1,u,u,i,x,i,x
O=c1c(-c2ccc([N+](=O)[O-])cc2)coc2c(O)c(O)ccc12,u,-37.2%,u,13µM*,i,6.8%
CC(C)(C#CC(O)(c1ccccc1)c1ccccc1)N1CCCCC1,-10.0%,-10.0%,i,-2.3%,i,3.6%
O=C(c1ccccc1)c1ccc(-c2ccc(O)cc2)cc1,u,18.4µM*,u,16.4µM*,u,23.1µM*
CC1=NN(C(N)=S)C(=O)C1N=Nc1ccccc1Cl (stereo unspecified),3.7%,-0.9%,i,8.2µM*,i,u
COc1ccc(-c2cc3nc(C4CCN(C(=O)OC(C)(C)C)CC4)c(C(=O)Nc4cc(C)cc(C)c4)cn3n2)cc1,x,x,i,x,i,x
C(=C\c1ccnc2ccccc12)/c1cc2c3c(c1)CCCN3CCC2,x,x,i,x,i,x
Cc1ccc2c(c1)-c1c(ssc1=S)C(C)(C)N2C(=O)CSc1nncn1C,-18.6%,-7.2%,u,-4.4%,u,-2.7%
S=C(N/N=C/c1ccc2c(c1)OCO2)NC1CC2CCC1C2 (stereo unspecified),-15.1%,-13.6%,i,-8.2%,u,1.4%
CCC(C)(C)n1nnnc1CN(Cc1ccc(Cl)cc1)Cc1ccco1,-2.4%,-3.8%,23.1µM*,1.3%,20.6µM*,u
CCSC(=S)c1c(C)[nH]n(-c2ccccc2)c1=O,u,u,i,-10.4%,u,-1.2%
c1ccc2c(c1)[nH]c1c(N3CCCC3)ncnc12,-11.0%,-11.8%,u,-5.1%,i,4.5%
CCOC(=O)c1ccccc1NC(=O)Cn1ncc2c([nH]c3ccccc32)c1=O,x,x,i,x,i,x
SMILES,HT1080 IDH1KD tx,HT1080NT lethal,KB-V1 MDR tox,SW480 rereplic,KB-3-1 cytotox,MCF10A rereplic
CCc1ccc(N2CC(C(=O)Nc3ccc(C)c(S(=O)(=O)N4CCOCC4)c3)CC2=O)cc1 (stereo unspecified),0.3%,-1.9%,23.1µM*,0.4%,i,0.7%
O=C(Oc1ccccc1/C=C\C(=O)c1cc2ccccc2o1)c1ccccc1,u,u,i,u,i,u
O=c1[nH]c(-c2ccco2)nc2sc3c(c12)CCCC3,27.5%,7.5%,18.4µM*,0.5%,i,-6.4%
COc1ccc(C)cc1NC(=O)CSc1nnc(COc2ccc(C)cc2)n1Cc1ccco1,-28.0%,u,9.2µM*,u,i,9.0%
CCOc1ccc(/C=N/n2c(C3CCCCC3)n[nH]c2=S)cc1,6.7%,8.2%,i,-15.4%,i,10.3µM*
CCOC(=O)N/N=C\c1ccccc1OC/C=C/c1ccccc1,u,u,i,u,i,u
CC(C)COC(=O)c1ccc2c(c1O)C(=O)c1ccccc1C2=O,19.2%,4.0%,14.6µM*,u,i,u
Oc1ccc(Br)cc1Cn1nnc2ccccc21,-11.3%,-0.6%,i,6.9%,i,9.7%
OC(c1cc(C(F)(F)F)nc2c(C(F)(F)F)cccc12)C1CCCCN1 (stereo unspecified),10.3µM*,13µM*,u,u,u,u
Cc1cccnc1NC(=O)c1c(O)c2ccccc2n(C)c1=O,-29.5%,u,7.31µM*,13.0%,i,u
CCOc1ccc(CNC(=O)C2Cc3ccccc3N2C(=O)CC)cc1OC (stereo unspecified),x,x,i,x,i,x
COc1ccccc1-c1nc(C#N)c(N2CCc3ccccc3C2)o1,-20.2%,4.1%,u,16.9%,u,16.4µM*
Cc1ccc(NC2=C/C(=N/S(=O)(=O)c3cccs3)c3ccccc3C2=O)cc1,4.11µM*,2.91µM*,u,u,2.31µM*,8.2µM*
COc1ccccc1-c1cn[nH]c1-c1ccc(OCc2ccccc2)cc1O,u,-17.9%,i,u,u,23.1µM*
COc1cc(CN2CCC(C(=O)NC(c3ccc(-c4ccccc4)cc3)c3cnccn3)CC2)cc(OC)c1 (stereo unspecified),23.1µM*,23.1µM*,u,x,u,x
O=C(Nc1cc(Cl)ccc1-n1cncn1)c1ccc([N+](=O)[O-])o1,-21.6%,-21.9%,u,20.6µM*,13µM*,u
C/C(=N\O)c1ccc2c3ccccc3n(C)c2c1,-7.8%,-6.7%,u,0.4%,2.59µM*,-0.7%
Cc1ccc(CCNC(=O)c2c(C)nn(-c3ccc(F)cc3)c2-n2cccc2)cc1,x,x,5.8µM*,x,3.26µM*,x
